The source made the active and inactive calls. How the source made its calls: active means hit-call score of the fitted dose curve at least 0.9, where 1 is the maximum; inactive means score below 0.9.
Read-out: Glutamate-cysteine ligase catalytic (GCLC), GCLC (gene 2729)
Test: LTEA_HepaRG_GCLC: Life Technologies and Expression Analysis (LTEA) Assay for Glutamate-cysteine ligase catalytic (GCLC) using HepaRG (AID 2283498)
Conditions: mRNA level, 48 h; actives raise or lower the signal
Protocol: LTEA_HepaRG is a cell based, multiplexed-readout assay that uses HepaRG, a human liver cell line, with measurements taken at 48 hours after chemical dosing on a 96-well plate.LTEA_HepaRG_GCLC is one of 102 assay component(s) measured in the LTEA HepaRG cell culture assay. It is a marker of Oxidative Stress.Data from the assay component LTEA_HepaRG_GCLC was analyzed into 1 endpoint. This assay endpoint, LTEA_HepaRG_GCLC, was analyzed with bidirectional fitting relative to DMSO as the negative control and baseline of activity. Using a type of inducible reporter, measures of mRNA induction for gain or loss-of-signal activity can be used to understand regulation of transcription factor activity. To generalize the intended target to other relatable targets, this assay endpoint is annotated to the ligase intended target family, where the subfamily is C-N ligase.
A total of 1060 chemcials from the ToxCast library were tested in eight-point concentration-response experiments. Cell culture and cytotoxicity assays were conducted at Thermo Fisher Scientific's Custom Services facility (Madison, WI). A single lot of human HepaRG cells (Thermo Fisher Scientific, Frederick, MD) was used for the cell culture experiments. 96-well format collagen type I coated plates of human HepaRG cells were prepared using established methods. Briefly, cryopreserved HepaRG cells were thawed, plated at a density of approximately 100,000 cells/well in HepaRG Thaw, Plate, and General Purpose media (HPRG770, Thermo Fisher Scientific), and incubated for 48 hours. 0.5% DMSO was selected as vehicle control to balance the requisite need of DMSO in HepaRG cultures to maintain differentiation (for example, baseline metabolism, proportions of hepatocytes vs. cholangiocytes), while enabling further hepatic receptor pathway activation (for example, PXR and CAR) in response to chemical exposure. 48 hours after plating, the culture medium was replaced with HepaRG Serum-Free Incudtion Media. Cells were exposed to each test chemical in duplicate and maintained in CO2 incubators for another 48 hours. Chemical plates were thawed to room temperature and 200x concentrations of treatment groups were prepared. 8-point conentration-reponse curves were made with the highest exposure at 100 uM, followed by half-log dilutions, all in 0.5% DMSO. Each test plate contained variouse controls, induction positive controls (1mM phenobarbital), cytotoxicity positive controls ([…] aflatoxin B1), vehicle controls (0.5% DMSO), and total lysis controls (0.5% DMSO). Cell morphology images were taken using an Essen IncuCyte FLR automated microscope, with six 96-well plates imaged in about 24 minutes. Images were captured and exported and JPEG files. Spent culture media was transfered to black-well plates for the LDH assay, and remaining media was sorted at -80 C for later use. Cells were treated with RLT buffer and frozen until shipped for gene expression analysis. Total RNA was isolated from the cell suspension in 75 uL of Buffer RLT (Qiagen, Germantown, MD 20874) by Quintiles/Expression Analysis (Durham, NC) using a custom isolation procedure. Total RNA from each plate well was transferred to a preamplification plate. Fluidigm's 96.96 Dynamic ArrayTM (Fluidigm, Amsterdam, the Netherlands) technology was used for gene expression analyses by quantitative reverse transcription polymerase chain reaction (qRT-PCR, performed by Quintiles/Expression Analysis, Durham, NC)89. Standard TaqManTM Assays (Applied Biosystems/ThermoFisher Scientific, Foster City, CA) were used to assess the expression of 93 genes selected based on their selectivity and sensitivity to important hepatic receptors known to be modulated by environmental chemicals; importance in human hepatocyte functionality; and hepatotoxicity. […]

Compound	outcome	AC50
CCCSP(=O)(OCC)Oc1ccc(Br)cc1Cl (stereo not given)	inactive	–
Cc1nn(-c2cc(NS(C)(=O)=O)c(Cl)cc2Cl)c(=O)n1C(F)F	inactive	–
CN(C)NC(=O)CCC(=O)O	inactive	–
CCC(=NOC/C=C/Cl)C1=C(O)CC(C2CCOCC2)CC1=O (stereo not given)	inactive	–
CC(C)[C@H](C(=O)O[C@H](C#N)c1cccc(Oc2ccccc2)c1)c1ccc(Cl)cc1	inactive	–
CSc1nnc(C(C)(C)C)c(=O)n1N	inactive	–
CCc1cccc(C)c1N(C(=O)CCl)C(C)COC (stereo not given)	inactive	–
S=C1NCCN1	inactive	–
CCC(=O)Nc1ccc(Cl)c(Cl)c1	inactive	–
C#CC(C)(C)NC(=O)c1cc(Cl)cc(Cl)c1	inactive	–
CCCOCC(=Nc1ccc(Cl)cc1C(F)(F)F)n1ccnc1	–	91 µM (active)
CN(C)[C@@H]1C(=O)C(C(N)=O)=C(O)[C@@]2(O)C(=O)C3=C(O)c4c(O)cccc4[C@@](C)(O)[C@H]3[C@H](O)[C@@H]12	inactive	–
CCOP(=S)(OCC)OC(Cl)C(Cl)(Cl)Cl (stereo not given)	inactive	–
COP(=O)(OC)C(O)C(Cl)(Cl)Cl (stereo not given)	inactive	–
COc1cccc(C(=O)NN(C(=O)c2cc(C)cc(C)c2)C(C)(C)C)c1C	inactive	–
COP(=O)(OC)OC(Br)C(Cl)(Cl)Br (stereo not given)	inactive	–
CCOP(=S)(OCC)Oc1cc(C)nc(C(C)C)n1	inactive	–
CCOC(=O)COc1cc(-c2nn(C)c(OC(F)F)c2Cl)c(F)cc1Cl	inactive	–
C=C(C)[C@H]1Cc2c(ccc3c2O[C@@H]2COc4cc(OC)c(OC)cc4[C@@H]2C3=O)O1	inactive	–
CCCOc1nn(C(=O)NS(=O)(=O)c2ccccc2C(=O)OC)c(=O)n1C	inactive	–

Compound	outcome	AC50
CCNc1nc(Cl)nc(NC(C)(C)C#N)n1	inactive	–
CC(C)=CC1C(C(=O)OCN2C(=O)C3=C(CCCC3)C2=O)C1(C)C (stereo not given)	inactive	–
Nc1nc(N)nc(NC2CC2)n1	inactive	–
CCOP(=S)(OCC)Oc1ccc([N+](=O)[O-])cc1	inactive	–
CC(COc1ccc(Oc2ccccc2)cc1)Oc1ccccn1 (stereo not given)	inactive	–
CCC(CC)Nc1c([N+](=O)[O-])cc(C)c(C)c1[N+](=O)[O-]	inactive	–
C[Si](Cn1cncn1)(c1ccc(F)cc1)c1ccc(F)cc1	inactive	–
CC(Oc1cccc(Cl)c1)C(=O)O (stereo not given)	inactive	–
CC1(C(=O)Nc2ccc(O)c(Cl)c2Cl)CCCCC1	inactive	–
CN(C)C(=O)Nc1cccc(C(F)(F)F)c1	inactive	–
CON=C(C(=O)OC)c1ccccc1CON=C(C)c1cccc(C(F)(F)F)c1	inactive	–
COP(=O)(NC(C)=O)SC (stereo not given)	inactive	–
CC(C1CC1)C(O)(Cn1cncn1)c1ccc(Cl)cc1 (stereo not given)	inactive	–
Nc1c(Cl)cc([N+](=O)[O-])cc1Cl	–	88 µM (active)
CCCCSP(=O)(SCCCC)SCCCC	inactive	–
CCc1cnc(C2=NC(C)(C(C)C)C(=O)N2)c(C(=O)O)c1 (stereo not given)	inactive	–
CCCCOC(=O)c1ccccc1C(=O)O	inactive	–
O=c1ccc(=O)[nH][nH]1	inactive	–
CCOP(=S)(Oc1cnc(C(C)(C)C)nc1)OC(C)C (stereo not given)	inactive	–
CNC(=O)Oc1cccc2c1OC(C)(C)O2	inactive	–

— PubChem BioAssay (EPA / NIEHS)
